aSyn 5UTR act – Activators via SNCA 5'UTR binding, MLPCN. AID 1814. alpha-synuclein 5'UTR reporter, activators screen. 300,000 compounds, 7.1% hits. activity score, % (tested at 7.5 µM), hits read low; in the data active means activity score below about -60%
Hits are given with their value; n = inactive. These entries were drawn from the full list.

SMILES	aSyn 5UTR act
Cc1ncc(/C=C2\C(=O)Nc3ccccc32)[nH]1	-104
O=C(O)c1cccc(N/N=C/c2ccc(OC(F)(F)F)cc2)c1	n
COc1ccc(Cl)cc1C(=O)Nc1ccc2c(c1)OCO2	-130
COc1ccc(NC(=O)c2cc3ccccc3cc2O)cc1	-119
Cc1cc(C)c(C(=O)CN2C(=O)NC3(CCCCC3)C2=O)cc1C	-73.2
CN1/C(=C/C(=O)C2CCC2)Sc2ccccc21	-89
CCCCN=C(C)c1c(O)c2ccccc2oc1=O	-159
Cc1ccc(Cl)c2c(N=Nc3ccccc3)c(O)[nH]c12	-170.1
Cc1nc(NC(=O)c2ccccc2)sc1C	-86
COc1ccc(-c2cc3ncc(C(C)=O)c(C)n3n2)cc1	-137
Cc1csc(NC(=O)CSc2nnnn2C)n1	-68
Cc1ccc(-c2cc(C(=O)Nc3nn[nH]n3)c3ccccc3n2)cc1	-69.0
CC(C)(C)C1CCC(=O)N(CCOc2ccccc2)CC1 (stereo not drawn)	-101
O=C(Oc1ccc(-c2cnc3ccccc3n2)cc1)c1cccc([N+](=O)[O-])c1	-183
COc1ccc(C(=O)N/N=C/c2ccc(SC)cc2)cc1	-64.7
COc1ccc(NC(=O)c2cccs2)cc1	-149
O=C(NC1=NCCS1)c1cccc(Br)c1	-75
Cc1cc(O)c(NC(=O)c2ccco2)cc1C	-98.1
CCSc1nnc2c(n1)[nH]c1c(C)cccc12	-208.0
O=C(/C=C/N1CCOCC1)c1cc2ccccc2o1	-82
Cc1cccc(NC(=O)c2ccc(OC3CSC3)cc2)c1	-177.2
Nc1c(C(=O)NC2CCCC2)sc2nc(-c3cccs3)ccc12	-73.5
O=C(NCCc1ccccc1)Nc1cccc(Cl)c1	-88
COC(=O)CSc1nc(-c2cccs2)ccc1C#N	-305
O=C(CSc1nnnn1C1CCCC1)c1ccc2c(c1)OCCO2	-102
SMILES	aSyn 5UTR act
COc1ccc(Cl)cc1C(=O)Nc1ccc2c(c1)OCCO2	-104
Brc1ccc2c(c1)OCCOCCOc1cc(Br)ccc1OCCOCCOCCO2	n
O=C(N[C@@H](Cc1ccccc1)C(=O)NC1CCCCCC1)c1ccco1	-78
c1ccn2c(c1)nc1c2nc2ccccn21	-189.2
O=C(/C(=C\c1ccccc1)c1nc2ccccc2[nH]1)c1ccc(Cl)cc1	-228
CNc1nc(-c2ccc3c(c2)CCN3C(=O)c2ccccc2C)cs1	-88.0
O=C(NC(=S)Nc1ccc2cn[nH]c2c1)c1ccccc1	-173
CC(=O)c1ccc(-c2ccc(C(=O)N3CCCc4ccccc43)o2)cc1	-66
Cc1ccc(S(=O)(=O)Nc2cccc3cccnc23)c([N+](=O)[O-])c1	n
Cc1ccnc(NC(=O)Cc2ccc(-c3ccccc3)cc2)c1	-122
Cc1ccc(/C=N/Nc2ncnc3nc[nH]c23)cc1	-63
Cc1ccsc1C1NC(=O)c2c(sc3c2CCCC3)N1 (stereo not drawn)	-218
CCCc1cnc(N2CCN(C(=S)NC)CC2)nc1	-110.9
COc1ccc(Nc2oc(COc3ccc(Cl)cc3)nc2C#N)cc1	n
CN(C)/C=C1\C(=O)N(c2ccc(Cl)cc2)CS1(=O)=O	-126
Cc1cc(N/N=C/c2cccc(Br)c2)nc2ccccc12	-241.1
CCCOc1cccc(C(=O)NC(=S)Nc2ccccc2)c1	-102
COc1ccc(NC(=O)c2ccccc2)c([N+](=O)[O-])c1	-144.1
COc1ccccc1-n1cc([C@@H]2C[C@H]3CN(c4ccccc4)C(=O)[C@]34CCCN24)cn1	-361.9
O=C(Nc1ccc(Cl)cc1F)c1cccc2ccccc12	-63
O=C(NCCc1ccc(F)cc1)c1coc(=O)c(Br)c1	-64.5
N#C/C(=C(/O)c1cc2ccccc2o1)c1nc2ccccc2s1	-120
COC(=O)c1ccc(COc2ccccc2/C=C(\C#N)C(=O)Nc2ccc(C)cc2)cc1	-154
COC(=O)C1=C(CN2CCCc3ccccc32)NC(=O)NC1c1ccc(F)cc1 (stereo not drawn)	n
COc1ccc(NC(=O)c2cc3cc(OC)ccc3oc2=N)cc1	-63
SMILES	aSyn 5UTR act
Cc1cccc(COc2ccc(/C=N/NC(=O)c3nnn(-c4nonc4N)c3COc3ccc(F)cc3)cc2)c1	-159
O=C(Nc1ccccc1)c1cnc2n(c1=O)CCS2	-100
CCOc1ccc(NC(=O)c2ccccc2CO)cc1	-86
CSc1ccccc1NC(=S)Nc1cccc(C(F)(F)F)c1	-63.5
CCOc1ccc(/C=N/n2cc(-c3ccccc3)[nH]c2=S)cc1	-65
CCc1ccc(NC(=S)Nc2cccc(OC)c2)cc1	-109
O=C(Nc1ccc(Cl)cc1Cl)C1=Cc2ccccc2OC1	-192
O=C(Nc1ccncc1)c1cc(-c2cccc(Br)c2)nc2ccccc12	n
COc1ccc(-n2nc3cc(C)c(N)c(Br)c3n2)cc1	-89
Cc1c(/C(O)=C2\C(=O)C(=O)N(CCN(C)C)C2c2ccco2)cnn1-c1ccccc1 (stereo not drawn)	-78
O=C(CSc1ncn[nH]1)Nc1ccc2c(c1)OCCO2	-61.6
Cc1nc2c(-c3ccc(F)cc3)cnn2c2c1CCC2	-87
CC(C)C(=O)Nc1cccc(NC(=O)c2cc3ccccc3o2)c1	-108.3
CC(Sc1nncn1C)C(=O)Nc1nnc(-c2ccccc2)s1 (stereo not drawn)	-83.0
CN1c2ccsc2/C(=N/Nc2ccccc2)CS1(=O)=O	-123
COC(=O)C1=C(NC(=O)c2ccc(C)c(C)c2)CCS1	-76
O=C(Nc1nc(-c2ccccn2)cs1)c1ccc(Cl)s1	n
Nc1ccc(OC(=O)Nc2ccc(O)cc2)cc1	n
Cc1cccc(NCc2cccc3ccccc23)n1	-67
O=C(Cc1cccs1)Nc1ccc(-c2nc3ccccc3[nH]2)cc1	-263
CCN1CCN(c2cc(C)c3cc(NC(=O)c4cccc(OC)c4)ccc3n2)CC1	-124
Cn1c(-c2ccccc2)cnc1N	-122
Cn1cccc1/C=C1\CCC/C(=C\c2cccn2C)C1=O	-154
CC(C)NC(=O)N1CCCN(c2nc3ccc(Cl)cc3s2)CC1	-62
COC(=O)c1sccc1NC(=O)COc1ccccc1Cl	-132
SMILES	aSyn 5UTR act
O=C(CSC(=S)N1CCSCC1)c1ccccc1	-93.9
CC(CC(=O)Nc1ccc2c(c1)OCCO2)c1ccccc1 (stereo not drawn)	-161
COc1ccc(CC(=O)c2ccc(O)cc2O)cc1	-85
Cc1ccccc1C(=O)Nc1ccc(Br)cn1	-77
O=C(c1ccc2c(c1)OCCCO2)c1cccs1	-118
Cc1ccccc1/C=N/N1CCN(c2ccccc2)CC1	-131
CCOC(=O)c1ccc(NCc2ccc(N(C)C)cc2)cc1	-87
Cc1csc(Nc2ccccc2)[n+]1-c1ccccc1	-69
CC(=O)c1cccc(NC(=S)NC(=O)c2ccccc2)c1	-141
COc1ccc(/C=C/c2nc(-c3ccccc3O)n[nH]2)cc1	-74.4
c1ccc(-c2cc(N3CCCCCC3)n[nH]2)cc1	-74
O=C(Nc1ccc(Cl)cn1)C1COc2ccccc2O1 (stereo not drawn)	-137.2
Cc1cc(Cl)c2oc(C(=O)NCCC3CCCCO3)c(C)c2c1 (stereo not drawn)	-63
O=C(O)c1ccccc1-c1ncc(-c2ccccc2)o1	-136.6
COc1ccc(C(=O)Cc2ccc3c(c2)OCO3)c(O)c1	-107
O=C(CN1C(=O)S/C(=C\C=C\c2ccccc2)C1=O)NC1CCS(=O)(=O)C1 (stereo not drawn)	-169
O=C1CCCC(O)=C1C=Nc1ccc2c(c1)oc1ccccc12	-168
COc1ccccc1C(=O)Nc1ccc2c(c1)nc(CCNC(=O)c1ccco1)n2C	-295
COc1cccc(NC(=O)c2sc3nc4n(c(=O)c3c2C)CCC4)c1	-113.5
